Screening data (PubChem)
Shown are actives, neighbours in structure and some others; about 2.8% of the full set was active somewhere.
Pol eta inh = inhibitors of human DNA polymerase eta. Q9Y253. recombinant Pol eta, fluorescent DNA replication assay. Potency, µM (top dose mostly 114 µM), for inactives: top-dose activity change, negative = inhibition, hits mostly inhibitors. actives 1.2% (n = 390,000). AID 588591; note: potency is the fitted concentration of half-maximal effect; % is set by controls: 0 for no effect and ±100 for the full control effect
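Fluorescent replication assay: 50 nM final substrate added after a 15 min room-temperature compound preincubation with 10 nM enzyme. Signal taken at 0 min and again at 10 min.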
Pol kappa inh = blocks human DNA polymerase kappa activity; Q9UBT6; purified Pol kappa, fluorescent DNA synthesis assay, 10 min; Potency, µM (titrated, usually from 107 µM), without a hit: at the top dose activity, negative = inhibition, hits mostly inhibitors; actives 0.53% (n = 400,000); note: potency is the fitted concentration of half-maximal effect; % is set by controls: 0 for no effect and ±100 for the full control effect
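Kinetic fluorescence screen: compound preincubated 15 min RT with 10 nM enzyme; 50 nM substrate (final) initiates; reads at 0/10 min.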
PI4K2A block = PI4K2A (human) kinase inhibition | activity change, negative = inhibition, % at 76.9 µM | purified PI4K2A, ADP-Glo luminescence, 1 h; hits give low values | AID 1346378 | actives 0.13% (n = 420,000) | Q9BTU6; in the data active = activity change below about -50%; inconclusive = mostly about -30% to -49%;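 note: -100% = wells without enzyme as full effect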
Target sequence (Q9BTU6 whole entry, looked up): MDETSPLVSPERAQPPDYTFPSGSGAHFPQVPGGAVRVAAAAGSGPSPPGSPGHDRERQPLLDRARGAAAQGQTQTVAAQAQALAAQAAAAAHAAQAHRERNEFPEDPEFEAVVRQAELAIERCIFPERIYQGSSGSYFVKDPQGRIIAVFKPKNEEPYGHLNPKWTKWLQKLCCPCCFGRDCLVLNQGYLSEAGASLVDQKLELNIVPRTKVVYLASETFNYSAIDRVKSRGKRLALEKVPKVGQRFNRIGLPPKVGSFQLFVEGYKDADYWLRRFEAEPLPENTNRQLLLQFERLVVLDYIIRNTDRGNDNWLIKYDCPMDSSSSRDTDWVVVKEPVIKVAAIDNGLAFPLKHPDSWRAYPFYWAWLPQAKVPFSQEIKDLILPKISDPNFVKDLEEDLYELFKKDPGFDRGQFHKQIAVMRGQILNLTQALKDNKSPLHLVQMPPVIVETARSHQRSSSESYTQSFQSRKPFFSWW
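PI4K2A activity was measured by ADP-Glo luminescence: enzyme (4 ug/mL stock) and phosphatidylinositol (1.2 mM stock) in Tris pH 7.5/MgCl2/EGTA/Triton X-100 buffer were reacted with ATP (300 microM stock) for one hour at ambient temperature.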
POLB inh = inhibitors of human DNA polymerase beta; P06746; Pol beta primer extension/strand displacement, fluorescence kinetic; Potency, µM (doses to about 114 µM), for inactives: top-dose activity change, negative = inhibition, hits mostly inhibitors; actives 1.3% (n = 340,000); AID 485314; note: potency is the fitted concentration of half-maximal effect; % is set by controls: 0 for no effect and ±100 for the full control effect
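Kinetic readout of DNA synthesis with strand displacement by Pol beta. Compound and 10 nM enzyme sit 15 min at room temperature; 50 nM substrate starts the reaction, read immediately and at 10 min.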
PI5P4K alpha inh = PI5P4K alpha (human) kinase inhibition; actives 1.2% (n = 330,000); P48426; max response, %; PI5P4Kalpha enzyme, ADP-Glo luminescence, 60 min; hits give low values; AID 652105; active = max response of -50% or lower; inconclusive = between -30% and -50%; inactive = -30% or higher; note: value at the top dose of about 77 µM; % is set by controls: 0 for no effect and ±100 for the full control effect
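Controls without substrate or without enzyme flank wells where PI5P4Kalpha converts substrate using 5 microM ATP (final). Incubation lasts 60 minutes at room temperature; ADP formed is read by ADP-Glo luminescence.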
POLI inh = blocks human DNA polymerase iota activity; Potency, µM (doses to about 115 µM), inactives show at the highest dose activity, negative = inhibition, hits mostly inhibitors; Q9UNA4; Pol iota fluorescent replication assay, 10 min; actives 1% (n = 390,000); note: potency is the fitted concentration of half-maximal effect
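Fluorescent replication assay read twice, at 0 min and 10 min after adding 50 nM (final) substrate. Enzyme (10 nM) and compounds were first incubated 15 min at room temperature; enzyme-free buffer wells were negative controls.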
Numbers without * were called inactive; ? = inconclusive; . = not tested or not shown; ! = a repeat was not active; [ ] = dose if it differs, or a comment. Unless noted, calls come from the whole dose curve; as a rule, active = well fitted inhibition curve with a large enough effect; inconclusive = small, poorly fitted or top-dose-only effect, or another doubt; inactive = no such curve, though single readings can be large or run the other way.

SMILES | Pol eta inh | Pol kappa inh | PI4K2A block | POLB inh | PI5P4K alpha inh | POLI inh
Cc1ccc(O)c(C2=Nc3ccccc3N=C(c3cccs3)C2)c1 | -7.1% | -8.4% | -4.1 | 29.9% | 21.6 | 15.5%
N#C/C(C(=O)Nc1ccc(Cl)cc1)=C(/S)Nc1ccccc1 | ? | 10.7% | -2.4 | 0.1% | -87.1* | 17.4%
CCN(CC)c1ccc(NC(=O)CN2C(=O)c3cccnc3Sc3ccccc32)c(C)c1 | -11.6% | -22.7% | -1.8 | -2.0% | . | -10.9%
COc1ccc(S[C@]2(C(=O)N3CCN(c4ncccn4)CC3)CC(=O)N[C@@H]2c2ccc(OC)cc2)cc1 | . | . | -5.4 | . | . | .
COC(=O)/C(=C\C=C\c1ccccc1)NC(=O)c1ccccc1 | -1.9% | -3.0% | -2.7 | 23.4% | -53.5* | 21.2%
Cc1cc(/C=C(\C#N)C(=O)Nc2ccccc2)c(C)n1-c1ccc(F)cc1 | -11.0% | -16.4% | -1.4 | -11.8% | . | 3.9%
COc1ccc(NC(=O)N2CCc3ccccc32)cc1 | -15.0% | -17.1% | -53.7* | 19.3% | ? | 11.5%
O=C(COC(=O)c1ccc(NS(=O)(=O)c2cccs2)cc1)NCc1ccco1 | 3.98µM* | 31.6µM* | -29.6 | ? | -71.5* | 8.91µM*
CC/C(C)=N/Nc1nc(-c2cc3cccc(OC)c3oc2=O)cs1 | 50.1µM* | ? | -25.0 | -14.9% | -60.2* | 50.1µM*
O=C1C(=C2CCCCC2)SC(=S)N1Cc1ccco1 | ? | ? | -3.0 | 25.1µM* | -26.8 | ?
COc1cc2c(cc1OC)C(O)=CC(=O)C2=O | 3.2% | . | -6.7 | . | -54.3* | .
COc1cccc(N2[C@@H](CC(C)=O)c3ccc(/C=C/C(C)=O)cc3S2(=O)=O)c1 | ? | -3.6% | -4.7 | . | -4.9 | 20µM*
O=C(Nc1ccc(-c2nc3ccccc3s2)c(O)c1)c1ccc(Br)cc1 | -23.7% | -5.1% | 2.5 | -0.6% | . | 13.8%
COc1ccc(NC=O)c(C(=O)CCNC(C)=O)c1 | . | 16.9%[60.1 µM] | . | . | . | .
CCOC(=O)C1=C(OCc2ccc(Cl)cc2)C2C=C(C)C=CC2N=C1 (stereo not drawn) | -4.3% | -5.0% | 2.6 | 44.7µM* | -6.7 | -11.9%
O=c1c2ccccc2sn1-c1nccs1 | -5.3% | 6.5% | 3.3 | -7.6% | -80.9* | 60.7%
CCc1ccccc1N=Nc1c(N)[nH]n(-c2ccccc2)c1=O | . | . | 3.5 | . | . | .
N#Cc1ccc(C(C(=O)NC2CCCCC2)n2c(=O)c(-c3ccco3)nc3ccccc32)cc1 (stereo not drawn) | . | . | -21.3 | . | -74.5* | .
O=C(O)CN1C(=O)c2ccc(Oc3ccc4c(c3)C(=O)N(CC(=O)O)C4=O)cc2C1=O | 31.6µM* | -36.9% | -0.3 | 25.3% | -3.3 | -8.6%
C[N+](C)(C)CC(=O)N/N=C/c1c2ccccc2cc2ccccc12 | -12.6% | -19.1% | -2.9 | 44.7µM* | 1.5 | -20.4%
COc1ccc(NC(=O)c2cc([N+](=O)[O-])ccc2O)cc1 | -11.2% | -10.4% | -62.6* | -11.3% | -26.3 | -12.8%
COC(=O)CCC(=O)OC1(C)C(=O)C=C2C=C(C3CC3)N(CCCCO)C=C2C1=O (stereo not drawn) | 7.4% | -29.8% | -9.8 | -1.6% | 0.1 | 25.1µM*
COCCC(=O)N(Cc1ccc2c(c1)OCO2)C(C(=O)NC1CCCCC1)c1ccncc1 (stereo not drawn) | -3.4% | -13.2% | -3.9 | 27.7% | 1.2 | 6.3%
Cc1c(NC(=O)C(C)OC(=O)c2cccnc2)c(=O)n(-c2ccccc2)n1C (stereo not drawn) | -5.7% | -6.2% | 4.3 | 6.0% | 2.9 | 58.8%
O=C(NCC(c1ccc2c(c1)OCO2)N1CCOCC1)C(=O)Nc1ccccc1 (stereo not drawn) | -0.1% | -7.6%[60.1 µM] | 0.9 | 18.1% | . | 17.8µM*
SMILES | Pol eta inh | Pol kappa inh | PI4K2A block | POLB inh | PI5P4K alpha inh | POLI inh
COc1ccc(OC)c(-c2cc(C(=O)Nc3c(C)nn(Cc4ccccc4)c3C)no2)c1 | -15.0% | 0.0% | -53.8* | 38.4% | . | 4.2%
COc1ccc(CCNC(=O)Cn2c(C)c3cnn(-c4ccccc4)c(=O)c3c2C)cc1OC | -12.3% | 2.6% | -6.1 | 16.0% | . | 41.7%
CC(C)ON([C@@H](C(=O)NO)C(C)C)S(=O)(=O)c1ccc(-c2ccccc2)cc1 | . | -21.2%[60.1 µM] | 1.7 | . | . | .
O=C(O)CCCCC1CCSS1 (stereo not drawn) | -0.2% | 6.7µM*! | -2.1 | 1.12µM* | 1.2 | 19.5%
Cc1nnc(NC(=O)CSc2ccc(-c3ccc(Cl)cc3)nn2)s1 | -7.3% | -0.3% | -1.0 | 3.7% | -11.5 | 131.6%
O=C(COC(=O)c1ccc(S(=O)(=O)N2CCCCC2)cc1)NCc1ccco1 | ? | ? | -5.1 | 39.8µM* | -22.7 | ?
Oc1ccc(-c2csc(Nc3ccccn3)n2)cc1O | 17.8µM* | ? | -7.2 | 7.94µM* | ? | ?
COc1ccc(Cl)cc1NC(=O)CN(c1cc(C)cc(C)c1)S(=O)(=O)c1c(C)n[nH]c1C | ? | ? | 2.8 | -9.0% | . | 79.4µM*
COc1ccc(CC2=C(O)c3ccccc3C(=O)C2=O)cc1 | -17.8% | -0.7% | -8.7 | 23.2% | 1.5 | ?
CC(C)C1C(=O)N(S(C)(=O)=O)[C@H]2CCN(C(=O)/C=C/CN3CCCCC3)[C@@H]12 (stereo partly drawn) | . | 17.7%[60.1 µM] | . | . | . | .
COC(=O)c1ccc(OC(=O)c2ccccn2)cc1 | 9.1% | -8.6% | -7.1 | ? | 0.1 | 17.8µM*
CC(C)CS(=O)(=O)C1=NSC2=NC(=O)/C(=C\c3ccc(OC(=O)c4ccco4)cc3)C(=N)N21 | 56.2µM* | -7.0% | -7.4 | -3.4% | -85.9* | -5.6%
COc1ccc(-c2nsc(NC(=O)c3oc4cc(C)c(C)cc4c3C)n2)cc1 | -8.8% | -3.6% | 2.4 | 18.0% | . | 3.9%
O=C(NCCc1ccc(Cl)cc1)c1cc2c(s1)-c1ccccc1OC2 | -9.2% | ? | 2.0 | 35.5µM* | . | 89.1µM*
O=C(c1cccc([N+](=O)[O-])c1)N1CCN(Cc2ccc3c(c2)OCO3)CC1 | -20.3% | 1.0% | -69.3* | -4.2% | -0.1 | 86.0%
O=C(OC12CCCN(C1)/C(=C/c1cccc(Cl)c1)C2)c1ccc(F)cc1 (stereo not drawn) | . | . | -3.5 | . | . | .
COc1ccc(/C=N/NC(=O)C(=O)/C=C2\NC3(CCCC3)Cc3ccccc32)cc1 | -4.2% | 0.0% | 0.0 | 7.0% | 6.1 | 2.6%
COC(=O)CCC(=O)OC1(C)C(=O)C2=CN(C3CC3)C(c3ccc(OC)cc3)=CC2=C(Br)C1=O (stereo not drawn) | 79.4µM* | -23.7% | -24.8 | . | -2.8 | ?
COc1cccc(NC(=O)Cn2cc(C(=O)c3ccc(F)cc3)c(=O)c3cc(OC)ccc32)c1 | -3.5% | 5.6% | -11.3 | 40.4% | . | 25.5%
CCOC(=O)CN1C(=O)S/C(=C/c2ccc(C)o2)C1=O | -11.7% | -15.3% | -0.4 | -20.7% | -1.6 | 76.8%
O=C(OC1CCOC1=O)c1ccc(Cl)c(S(=O)(=O)N2CCOCC2)c1 (stereo not drawn) | 39.8µM* | ? | 2.9 | . | -9.6 | 70.8µM*
